These results are taken from PubChem BioAssay (NCI).

Compounds without any hit were thinned out: in the full panel of roughly 83,000, 20% have a hit.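 Values shown are percent growth following 48 h exposure of cells in 96-well plates to a single concentration of compound; below 10 was considered active.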 Values without a mark were called inactive. Calls of active or inactive are those of the source.

Common to all, as to test: NCI-60 one-dose screen, 48 h (100 = growth as untreated, 0 = no growth, -100 = all killed)
In one assay the test system is HCT-15 colon. The conditions noted are these: 10 µM unless noted.
The subject of the next assay is HT29 colon. The conditions noted are these: 10 µM unless noted.
The subject of a further assay is SNB-75 CNS. The note with it: 10 µM unless noted.
The subject of a further assay is SNB-19 CNS. The conditions noted are these: 10 µM unless noted.
The subject of the next assay is U251 CNS. The conditions noted are these: 10 µM unless noted.
A further assay deals with PC-3 prostate. The conditions noted are these: 10 µM unless noted.
Another assay has as its system SK-MEL-5 melanoma. The note with it: 10 µM unless noted.
The subject of another assay is UACC-62 melanoma. The conditions noted are these: 10 µM unless noted.
The next assay relates to LOX IMVI melanoma. The note with it: 10 µM unless noted.
Another assay concerns SK-MEL-28 melanoma. The conditions noted are these: 10 µM unless noted.
Another assay concerns SK-MEL-2 melanoma. The conditions noted are these: 10 µM unless noted.
The next assay deals with EKVX NSCLC. The conditions noted are these: 10 µM unless noted.
The next assay has as its system SN12C renal. The note with it: 10 µM unless noted.
For another assay, the system named is UO-31 renal. The conditions noted are these: 10 µM unless noted.
A further assay relates to TK-10 renal. The note with it: 10 µM unless noted.
A further assay deals with ACHN renal. The note with it: 10 µM unless noted.
A further assay deals with CAKI-1 renal. The conditions noted are these: 10 µM.
The test system of a further assay is CCRF-CEM leukemia. The note with it: 10 µM unless noted.
In the next assay the test system is MOLT-4 leukemia. The note with it: 10 µM unless noted.
Another assay deals with A498 renal. The conditions noted are these: 10 µM unless noted.

`COc1cc(-c2noc(C[C@@H](NC(=O)OCc3ccccc3)C(C)C)n2)cc(OC)c1OC`: the growth is 97.4% with HCT-15 colon; 104% with HT29 colon; 76.3% with SNB-75 CNS; 89.6% in the assay with SNB-19 CNS; 98.4% in the assay with U251 CNS; 97% in the assay on PC-3 prostate. Moreover, the growth was 99.3% in the assay with SK-MEL-5 melanoma; 88.4% in the assay with UACC-62 melanoma; 101% in the assay on LOX IMVI melanoma; 100% in the assay on SK-MEL-28 melanoma; 99.3% with SK-MEL-2 melanoma; 96.9% in the assay with EKVX NSCLC. For the same compound, the growth was 90.1% in the assay on SN12C renal; 89.8% in the assay on UO-31 renal; 96.1% in the assay with TK-10 renal; 102% in the assay with ACHN renal; 100% in the assay on CAKI-1 renal; 99.9% in the assay on CCRF-CEM leukemia. In the assay with MOLT-4 leukemia, the growth was 93.9%.
On to `CCOC(=O)C1=C(C)Nc2nc3ccccc3n2C1c1ccccc1` (configuration not stated), for which the growth is 90.8% in the assay with HCT-15 colon; 97.9% in the assay with HT29 colon; 99.1% with SNB-75 CNS; 97.8% with SNB-19 CNS; 101% in the assay on U251 CNS; 97.7% with PC-3 prostate. In addition, the growth was 99.3% in the assay on SK-MEL-5 melanoma; 85.7% with UACC-62 melanoma; 90.4% in the assay with LOX IMVI melanoma; 109% in the assay on SK-MEL-28 melanoma; 102% with SK-MEL-2 melanoma; 94.4% in the assay with EKVX NSCLC. The growth was 92.9% with SN12C renal; 84.9% in the assay on UO-31 renal; 114% with TK-10 renal; 73.7% in the assay on ACHN renal; 90.6% in the assay with CAKI-1 renal; 94% with CCRF-CEM leukemia. Further, the growth in the assay on MOLT-4 leukemia is 97.8%.
For the compound `O=C(NNc1nc2cc(F)ccc2n2cncc12)c1cnccn1`, the growth in the assay on HCT-15 colon is 27.9%; in the assay with HT29 colon, 33.1%; in the assay with SNB-75 CNS it was 75.1%; in the assay with SNB-19 CNS, 33.7%; in the assay on U251 CNS, 29.8%; in the assay with PC-3 prostate, 44.6%. The growth with SK-MEL-5 melanoma was -11.6% (active); with UACC-62 melanoma it was 17.5%; with LOX IMVI melanoma, 13.7%; in the assay on SK-MEL-28 melanoma it was 26%; in the assay on SK-MEL-2 melanoma, 36%; in the assay with EKVX NSCLC it was 20.3%. In addition, the growth in the assay with SN12C renal is 34.2%; in the assay with UO-31 renal it was 11.7%; in the assay on TK-10 renal, 44%; in the assay with ACHN renal, 9.12% (active); with CAKI-1 renal, 7.86% (active); in the assay on CCRF-CEM leukemia it was 14.4%. In the assay with MOLT-4 leukemia, the growth was 6.82% (active).
With `C/C(=N/Nc1nc(N/N=C(/C)c2ccc([N+](=O)[O-])cc2)nc(N2CCOCC2)n1)c1ccc([N+](=O)[O-])cc1`, the growth with HCT-15 colon is 66.1%; in the assay on HT29 colon it was 80.6%; in the assay on SNB-75 CNS, 80.6%; with SNB-19 CNS, 63.1%; with U251 CNS, 92.6%; in the assay with PC-3 prostate it was 76.6%. For the same compound, the growth in the assay with SK-MEL-5 melanoma was 67.1%; in the assay on UACC-62 melanoma, 85.3%; with LOX IMVI melanoma, 38.9%; in the assay on SK-MEL-28 melanoma, 83.8%; with SK-MEL-2 melanoma, 96.4%; in the assay on EKVX NSCLC, 68.1%. The growth is 73.7% with SN12C renal; 80.8% in the assay with UO-31 renal; 127% in the assay with TK-10 renal; 66.1% in the assay on ACHN renal; 77.9% in the assay on CAKI-1 renal; 61.6% in the assay on CCRF-CEM leukemia. The growth in the assay on MOLT-4 leukemia is 78.9%.
Consider `CC(=O)NC(C)(C)C(=O)N1CCC[C@H]1C(=O)NC(C)(C)C(=O)N[C@@H](C)C(=O)NC(C)(C)C(=O)N[C@@H](C)C(=O)N[C@@H](CCC(N)=O)C(=O)NC(C)(C)C(=O)N[C@H](C(=O)NC(C)(C)C(=O)NCC(=O)N[C@@H](CC(C)C)C(=O)NC(C)(C)C(=O)N1CCC[C@H]1C(=O)N[C@H](C(=O)NC(C)(C)C(=O)NC(C)(C)C(=O)N[C@@H](CCC(N)=O)C(=O)N[C@@H](CCC(N)=O)C(=O)N[C@H](CO)Cc1ccccc1)C(C)C)C(C)C`, for which the growth with HCT-15 colon is 101% [4.25 µM]; in the assay on HT29 colon, 71% [4.25 µM]; with SNB-75 CNS, 33.4% [4.25 µM]; with SNB-19 CNS, 52.5% [4.25 µM]; in the assay with U251 CNS, 62.3% [4.25 µM]; in the assay on PC-3 prostate, 28.3% [4.25 µM]. The growth with SK-MEL-5 melanoma is 38.2% [4.25 µM]; in the assay with UACC-62 melanoma, 95.8% [4.25 µM]; with LOX IMVI melanoma, 84.3% [4.25 µM]; in the assay with SK-MEL-28 melanoma, 65.3% [4.25 µM]; in the assay with SK-MEL-2 melanoma it was 91.2% [4.25 µM]; in the assay on EKVX NSCLC, 76.7% [4.25 µM]. In addition, the growth is 32.2% [4.25 µM] with SN12C renal; 95.8% [4.25 µM] in the assay with UO-31 renal; 87.1% [4.25 µM] with TK-10 renal; 110% [4.25 µM] with ACHN renal; 81.9% [4.25 µM] in the assay on A498 renal; 62.8% [4.25 µM] with CCRF-CEM leukemia. Besides, the growth in the assay on MOLT-4 leukemia was 75.3% [4.25 µM].
As for `CCOC(=O)C1=C(C)N=C2Sc3ccccc3N2C1c1ccccc1` (configuration not stated), the growth is 77.8% with HCT-15 colon; -72.7% (active) in the assay on HT29 colon; 87.1% with SNB-75 CNS; 95.5% in the assay with SNB-19 CNS; 103% with U251 CNS; 78.2% in the assay with PC-3 prostate. Moreover, the growth with SK-MEL-5 melanoma was 85.8%; in the assay on UACC-62 melanoma, 65.8%; in the assay on LOX IMVI melanoma it was 84.3%; in the assay with SK-MEL-28 melanoma, 109%; in the assay on SK-MEL-2 melanoma, 89.7%; with EKVX NSCLC, 67.6%. In addition, the growth is 93.4% in the assay with SN12C renal; 64.7% in the assay with UO-31 renal; 110% with TK-10 renal; 88% with ACHN renal; 65.6% with CAKI-1 renal; 87.2% in the assay on MOLT-4 leukemia.
With `C/C=C/[C@@H]1C=C[C@@H]2C[C@H](C)CC[C@H]2[C@]1(C)/C(O)=C1/C(=O)[C@H](CO)N(C)C1=O`, the growth in the assay on HCT-15 colon is 39.4%; with HT29 colon, 61.9%; in the assay with SNB-75 CNS, 75.5%; with SNB-19 CNS it was 43.2%; in the assay on U251 CNS it was 47%; in the assay on PC-3 prostate, 45.7%. Besides, the growth in the assay with SK-MEL-5 melanoma is 52.4%; in the assay with UACC-62 melanoma, 46.9%; in the assay with LOX IMVI melanoma, 53.5%; in the assay with SK-MEL-28 melanoma it was 63.2%; in the assay on SK-MEL-2 melanoma, 79.2%; in the assay with EKVX NSCLC it was 55.6%. For the same compound, the growth in the assay with SN12C renal is 45.8%; in the assay on UO-31 renal, 56.2%; in the assay with TK-10 renal it was 67.7%; in the assay on ACHN renal it was 73.7%; in the assay with A498 renal, 43.5%; in the assay on CCRF-CEM leukemia, 40.4%. For the same compound, the growth in the assay on MOLT-4 leukemia was 60.6%.
